Reference: PubChem BioAssay (Tox21)
Results filed as inconclusive are left out. A call without a number means that no potency is given here. Calls of active or inactive are those of the source. The call rests on the fitted dose curve; in most records, active means well fitted activation curve with a large enough effect in the signal ratio in the repeat runs (not every such curve was filed as active); inconclusive means weak or mixed curves; inactive means flat fitted curve, though single readings scatter; the % refers to the signal ratio.

Experiment: qHTS assay to identify small molecule agonists of H2AX (AID 1224845)
Details: CHO-K1 phospho-H2AX Ser139 HTRF, 3 h; series mostly up to 154 µM
Summary of the method: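 Wild-type CHO-K1 cells plated overnight, then exposed 3 hr at 37C to compounds at 15 concentrations (0.76% DMSO). Lysed, then HTRF anti-pH2AX(S139)-cryptate/anti-H2AX-d2 detection after 24 hr at room temperature; emissions 665 and 620 nm.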
For `CC(C)OC(=O)Nc1ccccc1`, the Potency was “inactive”. For `CN(C)N=O`, the Potency was “inactive”. In the case of `Clc1ccccc1Cl`, the Potency is reported as “inactive”. With `CCc1cccc(C)c1N(C(=O)CCl)C(C)COC` (stereo not given) the Potency was “inactive”. With `CCCCOC(=O)c1ccccc1C(=O)OCCCC` the Potency was “inactive”.

Experiment: qHTS assay to identify small molecule agonists of the hypoxia (HIF-1) signaling pathway (AID 1224846)
Details: HRE-bla ME-180 cells, beta-lactamase ratio, 17 h; series mostly up to 76.8 µM
Summary of the method: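 Agonist mode reporter screen. ME-180 cells stably expressing bla under HRE control received test compounds in DMSO for 17 hrs (37C, 5% CO2), and beta-lactamase activity was then detected with the CCF4-AM FRET substrate.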
For `CON(C)C(=O)Nc1ccc(Cl)c(Cl)c1`, the outcome was “inactive”. With `OCCN(CCO)CCO` the outcome was “inactive”. In the case of `CC(C)C1(C)N=C(c2nc3ccccc3cc2C(=O)O)NC1=O` (stereo not given), the outcome is reported as “inactive”. In the case of `Clc1cccc(Cl)c1Cl`, the outcome is reported as “inactive”. With `O=[N+]([O-])c1ccccc1` the outcome was “inactive”. For `Cc1ccc(N)cc1Cl`, the outcome was “inactive”. In the case of `O=c1[nH]c(=O)[nH]c(=O)[nH]1`, the outcome is reported as “inactive”. With `O=C(NC(=O)c1c(F)cccc1F)Nc1cc(Cl)c(OC(F)(F)C(F)C(F)(F)F)cc1Cl` (stereo not given) the outcome was “inactive”. In the case of `Cc1cc(Cl)ccc1O`, the outcome is reported as “inactive”. For `CN=C=S`, the outcome was “inactive”. In the case of `CC(C)(C)OOC(=O)c1ccccc1`, the outcome is reported as “inactive”. In the case of `O=NN1CCCC1`, the outcome is reported as “inactive”. With `CC(C)C#N` the outcome was “inactive”. In the case of `c1ccc(-c2ccccc2)cc1`, the outcome is reported as “inactive”. For `c1cc2c3c(cccc3c1)CC2`, the outcome was “inactive”. With `CNC(=O)Oc1ccccc1OC(C)C` the outcome was “inactive”. With `O=Cc1cccc(Oc2ccccc2)c1` the outcome was “inactive”. With `CC(C)(Cl)Cl` the outcome was “inactive”. For `NCC(O)c1ccc(O)cc1` (stereo not given), the outcome was “inactive”. With `C=CC(N)=O` the outcome was “inactive”. With `BrCCBr` the outcome was “inactive”. In the case of `Nc1ccccc1C(=O)O`, the outcome is reported as “inactive”. For `CN(C)CCO`, the outcome was “inactive”. With `CC1C=[C-]C=C1.[C-]#[O+].[C-]#[O+].[C-]#[O+].[Mn]` the outcome was “inactive”. With `O=[N+]([O-])c1ccc([As](=O)(O)O)cc1` the outcome was “inactive”. For `Clc1ccc(Cl)cc1`, the outcome was “inactive”. For `CC(C)(C)C(O)(CCc1ccc(Cl)cc1)Cn1cncn1` (stereo not given), the outcome was “inactive”. In the case of `C1CC2OC2CC1C1CO1` (stereo not given), the outcome is reported as “inactive”. In the case of `Nc1ccc(Oc2ccc(N)cc2)cc1`, the outcome is reported as “inactive”. In the case of `COCCl`, the outcome is reported as “inactive”. In the case of `CC(C)OC(=O)Nc1ccccc1`, the outcome is reported as “inactive”. In the case of `CN(C)N=O`, the outcome is reported as “inactive”. For `Clc1ccccc1Cl`, the outcome was “inactive”. In the case of `CCc1cccc(C)c1N(C(=O)CCl)C(C)COC` (stereo not given), the outcome is reported as “inactive”. With `CCCCOC(=O)c1ccccc1C(=O)OCCCC` the outcome was “inactive”.
